The text below walks through data of PubChem BioAssay AID1851 (National Center for Advancing Translational Sciences (NCATS), 2009).

The campaign covered roughly 16,000 compounds. About 5,800 (36%) were called active. About 23% were inconclusive and are not listed. Calls come from the whole dose curve; as a rule, active = well fitted curve in the direction sought with a large enough effect; inconclusive = small, poorly fitted or top-dose-only effect, or effect the other way; inactive = no such curve, though single readings can be large or run the other way. Some of the results follow. A structure can be active in one record and inactive in another. Peptide text beside a SMILES is read from it. * marks the point of attachment. PhAc = O=C(Cc1ccccc1)*; OBn = c1ccc(CO*)cc1

As usually defined, the AC50 is the midpoint of the concentration-response curve, whichever way the signal moves.
% is set by controls: 0 for no effect and ±100 for the full control effect.

The target in this assay is Cytochrome P450 2C19 (Homo sapiens) (UniProt P33261). Briefly: Cytochrome panel assay with activity outcomes. As to conditions: recombinant CYP, pro-luciferin dealkylation, luminescence, p450-cyp2c19; series mostly up to 57.1 µM.
Sequence of Cytochrome P450 2C19 (Homo sapiens) (P33261 whole entry, looked up): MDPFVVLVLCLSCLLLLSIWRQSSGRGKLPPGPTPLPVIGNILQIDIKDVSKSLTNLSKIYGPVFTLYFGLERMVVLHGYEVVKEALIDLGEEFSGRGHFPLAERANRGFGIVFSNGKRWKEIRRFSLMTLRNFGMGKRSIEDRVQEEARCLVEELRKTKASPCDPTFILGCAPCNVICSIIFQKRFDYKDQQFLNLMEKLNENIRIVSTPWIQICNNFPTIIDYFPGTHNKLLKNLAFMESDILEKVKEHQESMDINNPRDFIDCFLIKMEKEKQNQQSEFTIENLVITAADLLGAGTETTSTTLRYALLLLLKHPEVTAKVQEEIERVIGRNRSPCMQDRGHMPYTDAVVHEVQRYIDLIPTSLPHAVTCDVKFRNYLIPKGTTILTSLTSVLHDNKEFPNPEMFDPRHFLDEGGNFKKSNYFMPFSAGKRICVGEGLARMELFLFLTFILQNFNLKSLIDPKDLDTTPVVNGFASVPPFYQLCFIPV
`CCOC(=O)N/N=C1/C[C@@H](O)[C@@H](O)[C@@H]2[C@@H]3C(=O)N(Cc4ccccc4)C(=O)[C@H]3CC[C@@H]12`: the activity, negative = inhibition was 11.9% [at 11.4 µM] (inactive).

For the compound `CON(C)C(=O)c1nnc2c(n1)[nH]c1ccccc12`, the activity, negative = inhibition was -38.3% [at 11.4 µM] (inactive).

Take `N#Cc1cccc(-c2ccc3ncnc(NCc4ccccc4)c3c2)c1`: the AC50 result is “inactive”.

For `Cc1cc(NC(=O)Nc2ccc(F)cc2)no1`, the AC50 is 14.1 µM (active).

For `N#Cc1c(NC(=O)C(F)(F)F)sc2c3c(=O)c4ccccc4c(=O)c=3oc3ccccc3c12`, the AC50 was 0.501 µM (active).

Take `C[C@@H]1CC[C@@H]2C(=O)N3[C@@H](CC[C@@H](C)[C@@H]3c3ccc(-c4ccco4)cc3)C(=O)N2[C@H]1c1ccc(-c2ccco2)cc1`: the activity, negative = inhibition is 0.199% [at 11.4 µM] (inactive).

As to `C[C@@H]1C[C@H](OC(=O)[C@@H](O)c2ccccc2)CC(C)(C)N1C`, the AC50 entry was “inactive”.

Consider `CN1CCN(c2cc(-c3ccccc3C(F)(F)F)ncn2)CC1`, for which the AC50 was 10 µM (active).

In the case of `CN1CCN(c2ncc3nc(CCc4ccccc4)c(=O)n(Cc4ccc(F)cc4)c3n2)CC1`, the AC50 entry is “inactive”.

Regarding `C[C@@H]1O[C@H]2C3=C(C(=O)[C@H]4O[C@@H]4[C@H]3O)[C@@H]1[C@@H]1[C@@H](C)OC=C3[C@H](O)[C@H]4O[C@@H]4/C(=N\OCc4ccccc4)[C@]312`, the AC50 is 0.631 µM (active).

`C=CCN1CCc2cc(O)c(O)cc2[C@H](c2ccccc2)C1`: the AC50 result is “inactive”.

On to `CCC(=O)O[C@@]1(C(=O)CCl)[C@@H](C)C[C@@H]2[C@H]3CCC4=CC(=O)C=C[C@@]4(C)[C@]3(F)[C@@H](O)C[C@@]21C`, for which the AC50 entry is “inactive”.

Consider `O=C(CNC(=O)Cc1ccccc1)NCC(=O)OCc1ccccc1` (PhAc-Gly-Gly-OBn), for which the AC50 result was “inactive”.

Consider `CCOc1ccc2nc(SCc3ccccc3C#N)sc2c1`, for which the AC50 is 1.26 µM (active).

Consider `CC(C)CN1CC2(CCN(C(=O)c3cccc(F)c3)CC2)C1`, for which the AC50 entry was “inactive”.

For the compound `CC(C)=CCC/C(C)=C/CO/N=C1/[C@H]2O[C@@H]2[C@@H](O)[C@H]2[C@H]1CCn1c(=O)n(Cc3cc4c(cc3Cl)OCO4)c(=O)n12`, the activity, negative = inhibition was 9.01% [at 11.4 µM] (inactive).

As to `CC(C)Oc1ccc(N2CC(C(=O)OCC(=O)NCc3ccccc3)CC2=O)cc1` (stereo unspecified), the AC50 is 15.8 µM (active).

Consider `COC(=O)CNC(=O)CCCCC(=O)NCC(=O)OC`, for which the AC50 entry is “inactive”.

`C[C@H](C[C@H](N)C(=O)O)C(=O)O`: the AC50 result is “inactive”.

For `Cl/C(=C\n1cncn1)c1ccc(Cl)cc1Cl`, the AC50 entry is “inactive”.

Consider `O=C(N/N=C/c1ccco1)c1ccc(Br)o1`, for which the AC50 entry is “inactive”.

Take `CS(=O)(=O)N1CCC2(CC1)CN(c1cccc(-c3ccccc3)c1)C2`: the AC50 result was “inactive”.

As for `O=C(/C=C/Nc1ccccc1)c1ccc(Oc2ncccn2)cc1`, the AC50 was 15.8 µM (active).

Take `CCN(CC)N=Nc1[nH]nc2nc(C)cc(C)c12`: the AC50 result was “inactive”.

In the case of `COc1ccc(F)cc1S(=O)(=O)NC(Cc1ccccc1)C(N)=O` (stereo unspecified), the AC50 was 7.08 µM (active).

Take `NS(=O)(=O)c1cc2c(cc1C(F)(F)F)N[C@H](Cc1ccccc1)NS2(=O)=O`: the activity, negative = inhibition is -20.3% [at 25.6 µM] (inactive).

As to `O=C(c1c(O)c2ccc(Cl)cc2[nH]c1=O)C1CC1`, the AC50 result was “inactive”.

Turning to `NCCCCCCCCCCNS(=O)(=O)c1cccc2c(Cl)cccc12`, the AC50 is 0.0794 µM (active).

Take `Cc1ccc(NC2c3ncccc3C(=O)N2Cc2ccc(F)cc2)cc1` (stereo unspecified): the AC50 was 5.01 µM (active).

On to `Cc1cccc(N2CC(O)=C(c3nc4ccccc4n3C)C2=N)c1`, for which the AC50 result was “inactive”.

In the case of `Cc1ccc(NC(=O)/C(=C\c2ccc([N+](=O)[O-])cc2)NC(=O)c2ccccc2)cc1`, the AC50 is 1.41 µM (active).

For the compound `CCCCCCCOC1(c2ccccc2)OC(=O)c2ccccc21` (stereo unspecified), the AC50 was 3.55 µM (active).

As for `Cc1csc(NC(=O)CNS(=O)(=O)c2cccs2)n1`, the concentration at half-maximal activity (AC50) is 14.1 µM (active).

With `CN(CC(=O)Nc1cccc2c1CCCC2)S(=O)(=O)c1ccc(Br)cc1`, the AC50 was 5.01 µM (active).

`CCOc1ccc(-n2c(SCC(=O)Nc3ccc4c(c3)OCCO4)nc3c(c2=O)SCC3)cc1`: the concentration at half-maximal activity (AC50) was 2.82 µM (active).

On to `COc1ccc(-c2nc3cnc(N4CCN(C)CC4)nc3n(CCc3ccccc3)c2=O)cc1`, for which the AC50 entry is “inactive”.

Consider `CSc1cccc(NC(=O)Cn2cccc2)c1`, for which the AC50 is 6.31 µM (active).

Regarding `Cc1cc(C=C(C#N)C#N)c(C)n1-c1ccccc1`, the AC50 is 1 µM (active).

Consider `Nc1ccc(S(=O)(=O)Nc2ccccn2)cc1`, for which the AC50 entry was “inactive”.

Regarding `c1ccc(CSCCc2ccncc2)cc1`, the AC50 is 0.1 µM (active).

Turning to `COc1cc(C)cc2c(-c3c(O)cc(O)c4c3C[C@H](C)N[C@@H]4C)cc(-c3cc(-c4c(O)cc(O)c5c4C[C@H](C)N[C@@H]5C)c4cc(C)cc(OC)c4c3O)c(O)c12`, the activity, negative = inhibition was -31.6% [at 11.4 µM] (inactive).

In the case of `CCn1c(SCc2cccc(C)c2)nnc1-c1ccc(C)cc1`, the AC50 was 2.24 µM (active).

As for `C#CCn1c(S(=O)(=O)Cc2ccc(OC)cc2)nc(-c2ccccc2)c1-c1ccccc1`, the AC50 is 2.24 µM (active).

As to `O=C(Cn1nnc(-c2ccccc2)n1)OCc1ccccc1`, the AC50 is 3.98 µM (active).

For `CCOc1cc(CNc2ccc(OC)cc2)cc(Br)c1OCC(=O)NC(C)(C)C`, the AC50 is 5.62 µM (active).

For the compound `CC(C)CN(CC(C)C)C1=N/C(=C\c2ccco2)C(=O)N1c1ccccc1`, the AC50 was 2.82 µM (active).

On to `N[C@@H](Cc1cnc[nH]1)C(=O)O`, for which the AC50 result is “inactive”.

Take `Cn1cccc1C(=O)N1CCC[C@@]2(CCN(Cc3nccs3)C2)C1`: the AC50 entry was “inactive”.

Consider `COC(=O)C/C=C\[C@@H](C)[C@@H](/C=N\O[C@@H]1O[C@H](COC(C)=O)[C@H](OC(C)=O)[C@H](OC(C)=O)[C@H]1OC(C)=O)OC`, for which the activity, negative = inhibition was -12.5% [at 11.4 µM] (inactive).

As to `Cc1ccc(C(=O)Nc2ccc(Cc3ccncc3)cc2)cc1[N+](=O)[O-]`, the AC50 was 1.12 µM (active).

`Cc1noc(C)c1-c1nccc(N(C)C)n1`: the AC50 entry is “inactive”.

As for `CO[C@H]1COC(=O)[C@H](C)COC(=O)[C@@H](Cc2ccccc2)NC(=O)C/C=C\[C@H]1C`, the activity, negative = inhibition was -17.9% [at 11.4 µM] (inactive).

Regarding `COc1ccc(OC)c(NC(=O)c2cc3n(n2)C(C(F)(F)F)CC(c2ccc4c(c2)OCO4)N3)c1` (stereo unspecified), the AC50 result was “inactive”.

As to `COc1cccc(Cn2c(=O)c(-c3ccc(Cl)cc3)nc3cnc(N4CCNCC4)nc32)c1`, the concentration at half-maximal activity (AC50) was 25.1 µM (active).

Consider `O=C(CCCN1CC=C(n2c(=O)[nH]c3ccccc32)CC1)c1ccc(F)cc1`, for which the AC50 entry was “inactive”.

As to `N#Cc1cc(N)ccc1Sc1ccc(Cl)cc1`, the AC50 is 3.16 µM (active).

With `CC1(C)S[C@@H]2[C@H](NC(=O)[C@@H](N)c3ccc(O)cc3)C(=O)N2[C@H]1C(=O)O`, the AC50 entry is “inactive”.

With `CN(Cc1ccco1)c1ccnc(-c2ccccc2C(F)(F)F)n1`, the AC50 is 7.94 µM (active).

With `S=C(NCc1ccco1)N1CCN(C(c2ccccc2)c2ccccc2)CC1`, the AC50 was 7.08 µM (active).

Take `COc1ccc(C2Nc3ccccc3C(=O)N2Cc2ccco2)cc1COc1ccc([N+](=O)[O-])cc1` (stereo unspecified): the AC50 is 2.51 µM (active).

For `Brc1cc2c(cc1/C=N/Nc1nc(N3CCCC3)nc(N3CCOCC3)n1)OCO2`, the AC50 was 7.94 µM (active).

`Clc1ccccc1-c1nc(NCc2cccs2)c2ccccc2n1`: the AC50 was 7.94 µM (active).

On to `CCOC(=O)CSc1cc(=O)n(C)c2cc(Cl)ccc12`, for which the AC50 is 4.47 µM (active).

In the case of `COc1ccccc1C(c1nnnn1C(C)(C)C)N1CCN(Cc2ccncc2)CC1` (stereo unspecified), the AC50 was 2.24 µM (active).

On to `CCNc1ncc2nc(-c3ccc(OC)cc3)c(=O)n(Cc3ccc(F)cc3)c2n1`, for which the AC50 result was “inactive”.

Regarding `Cc1noc(C)c1-c1ccc2ncnc(NC3CCNCC3)c2c1`, the AC50 was 15.8 µM (active).

Regarding `COc1cc(N)c(Cl)cc1C(=O)NC1CCN(Cc2ccccc2)CC1`, the AC50 entry is “inactive”.

Consider `O=[N+]([O-])c1ccc(-c2cnc(SCc3ccccc3Cl)[nH]2)cc1`, for which the AC50 was 2.24 µM (active).

For the compound `C=CCn1c(SCC(=O)N2CC(=O)Nc3ccccc32)nc2scc(-c3ccccc3)c2c1=O`, the half-maximal activity concentration (AC50) is 7.94 µM (active).

Regarding `Cc1ccc(C)c(NC(=O)C2C3CCCC2C3c2ccccc2)c1` (stereo unspecified), the AC50 result was “inactive”.

`O=C(Nc1ccccc1)/C(=C\c1ccncc1)NC(=O)c1ccccc1`: the AC50 is 0.126 µM (active).

With `COC(=O)C1CSC(C(=O)OC)N1C(=O)Nc1ccccc1` (stereo unspecified), the AC50 was 10 µM (active).

In the case of `c1ccc(Nc2ncnc3ccc(-c4ccc5c(c4)OCO5)cc23)cc1`, the AC50 entry is “inactive”.

Take `Clc1ccccc1C(Nc1cnccn1)Nc1cnccn1`: the activity, negative = inhibition is 12% [at 11.4 µM] (inactive).

In the case of `C/C(CCN1CCc2nc(-c3ccccc3)c(-c3ccccc3)cc2C1)=N\O[C@@H](C)c1cn([C@@H]2COC[C@@H]2O)nn1`, the activity, negative = inhibition is 3.9% [at 11.4 µM] (inactive).

With `C=CCn1c(C(C)NC(=O)c2ccccc2)n[nH]c1=S` (stereo unspecified), the AC50 was 5.01 µM (active).

On to `COc1cccc(-c2nccc(N(C)Cc3ccco3)n2)c1`, for which the AC50 was 5.01 µM (active).

On to `O=C(Nc1nnc(CCS(=O)(=O)c2ccc(Br)cc2)s1)c1ccc([N+](=O)[O-])cc1`, for which the AC50 entry is “inactive”.

Consider `Cn1cc(-c2nc3cnc(N4CCOCC4)nc3n(CCC#N)c2=O)c2ccccc21`, for which the AC50 result is “inactive”.

As for `S=C1SCN(C2CCCCCCCCCCC2)CN1C1CCCCCCCCCCC1`, the AC50 is 3.98 µM (active).

With `c1ccc(N2CCN(CCCOc3ccc4c(c3)OCO4)CC2)cc1`, the AC50 was 5.01 µM (active).

Consider `C=CC[C@@H]1C=C[C@H](O/N=C(\C)CCN2CCc3nc(CC)c(CC)cc3C2)[C@H](CO)O1`, for which the activity, negative = inhibition is -14% [at 11.4 µM] (inactive).

On to `FC(F)(F)c1cc(-c2ccco2)nc(NCCc2ccccc2)n1`, for which the AC50 was 1.78 µM (active).

For `CCOc1ccc(-n2cc(C(=O)NCc3ccco3)c3cc(OC)c(OC)cc3c2=O)cc1`, the AC50 result is “inactive”.

For the compound `Nc1nc2c(C(=O)NCc3cccs3)nnn2c2cccc(Cl)c12`, the activity, negative = inhibition is 12.5% [at 11.4 µM] (inactive).

Regarding `O=S(=O)(c1ccccc1)c1cnc(-c2cccnc2)nc1-c1ccc(Cl)cc1Cl`, the AC50 is 5.01 µM (active).

With `CC(C)C1NC(=S)N(Cc2ccccc2)C1=O` (stereo unspecified), the AC50 is 2 µM (active).

In the case of `COc1ccc2[nH]cc(CCNc3ncncc3-c3ccccc3OC)c2c1`, the AC50 is 0.0794 µM (active).

In the case of `CC(=O)c1cccc(NS(=O)(=O)c2ccc(N/C=C\C(=O)c3ccc(F)cc3)cc2)c1`, the AC50 is 5.62 µM (active).

Regarding `Cn1c(=O)c(-c2ccc(F)cc2)nc2cncnc21`, the AC50 entry was “inactive”.

For `COC(=O)C/C=C\[C@@H](C)[C@@H](/C=N\O[C@@H](C)c1cc(-c2c(C)cc(C)cc2C)no1)NS(=O)(=O)c1ccc(C)cc1`, the AC50 is 3.16 µM (active).

With `O=C(/C=C/c1ccc2ccccc2c1)c1ccoc1`, the concentration at half-maximal activity (AC50) is 2 µM (active).

As to `CC(=O)Nc1ccnc(-c2cccnc2)n1`, the AC50 entry is “inactive”.

For the compound `CCOC(=O)c1nnn(-c2nc(OC)nc(N3CCCCC3)n2)c1-c1ccccc1`, the AC50 is 7.94 µM (active).

As for `COC(=O)C1=C(C)Nc2ncnn2C1c1cccnc1` (stereo unspecified), the AC50 result is “inactive”.

Consider `Cc1nc2cnc(N3CCNCC3)nc2n(-c2ccccc2)c1=O`, for which the AC50 entry was “inactive”.

As to `Cc1cc2ccccc2n1CCNC(=O)C1CCCC1`, the AC50 was 1.26 µM (active).

In the case of `Cc1nc(NS(=O)(=O)c2ccccc2C)c2c3c(sc2n1)CCC3`, the AC50 is 8.91 µM (active).

As for `Cc1ccc2c(CC(=O)OCc3cc(=O)n4c(n3)sc3ccccc34)coc2c1`, the AC50 is 7.08 µM (active).

Consider `CN(C)[C@@H]1C(=O)C(C(N)=O)=C(O)[C@]2(O)C(=O)C3=C(O)c4c(O)ccc(Cl)c4[C@H](O)[C@H]3C[C@@H]12`, for which the AC50 entry is “inactive”.

`Cn1cc(-c2nc3cnc(N4CCNCC4)nc3n(-c3ccccc3)c2=O)c2ccccc21`: the AC50 result is “inactive”.
